Source: PubChem BioAssay (NCATS)
Inconclusive results are not listed. Activity calls are given as the source filed them. Unless noted, calls follow the shape of the dose curve; as a rule, active = well fitted curve in the direction sought with a large enough effect; inconclusive = small, poorly fitted or top-dose-only effect, or another doubt; inactive = no such curve, though single readings can be large; an effect the other way counts as inactive or inconclusive.

Experiments:
[1] = biological target: Glutaminase kidney isoform, mitochondrial (Homo sapiens) (UniProt O94925); test: qHTS for Inhibitors of Glutaminase (GLS): LOPAC Validation (AID 624146);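 also: glutamate product detected by oxidase and peroxidase coupled Amplex red fluorescence gain; series mostly up to about 46 µM; % is scaled to controls: 0 for no effect and ±100 for the full control effect; nearly all actives have a fitted effect of over 60% in size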
In short: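 Assay buffer: 45 mM KH2PO4 pH 8.2, 0.02% Tween-20. hKGA acts on L-glutamine (1 mM solution added); product glutamate is reported by an oxidase/peroxidase Amplex Red coupling, with fluorescence taken at baseline and 30 min.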

[2] = qHTS of Trypanosoma Brucei Inhibitors: LOPAC Validation (AID 624147); also: 0% is about no effect
In short: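 In this concentration-response screen, enzyme-free wells defined baseline while DMSO plates tracked drift. Each reaction combined TbPYK, substrate, compound and 130 uM ADP for 45 min at room temperature. Kinase-Glo Plus luminescence gave the signal.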

[3] = biological target: Glucagon-like peptide 1 receptor (Homo sapiens) (UniProt P43220); test: qHTS of GLP-1 Receptor Agonists: LOPAC Validation (AID 624148);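 also: 0% is about no effect; higher luminescence signal means agonism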
In short: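 HEK293 cells stably co-expressing a cAMP-responsive luciferase reporter and a hypersensitive GLP-1R were plated 12 h at 37 °C and exposed to compounds for 4-6 hr at 37 °C, 5% CO2. Luminescence was read 12 min after adding detection reagent.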

[4] = qHTS of Nrf2 Activators: LOPAC Validation (AID 624149); also: 0% is about no effect
In short: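 Luciferase signal from ARE activation, read with Steady-Glo after 30 min at room temperature. Compounds were pin-transferred onto AREc32_Fluc cells (1000/well, OPTI-MEM/5% FBS, seeded overnight) and left 24 hr at 37 deg C.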

[5] = HTS Assay for Allosteric Antagonists of the Human D2 Dopamine Receptor: Hit Validation in HTRF (AID 624455);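 also: stable D1 dopamine receptor cell line scored for blocking the D1 response; % is scaled to controls: 0 for no effect and ±100 for the full control effect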
In short: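 Inhibition of the D1-mediated response was measured by HTRF. Cells used were a line stably expressing the D1 dopamine receptor.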

[6] = qHTS assay for small molecule activators of the nuclear factor-kappa B (NF-kB) signaling pathway (AID 651749; active = well fitted activation curve with a large enough effect in the signal ratio; the % refers to the signal ratio; also: series mostly up to about 77 µM; % of control where 0% means no effect); conditions: NF-kB-bla ME-180 cells, beta-lactamase FRET ratio, 16 h; stronger effect = higher value
In short: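 Human ME-180 cervical cells with an NF-kB-bla construct; compounds added via 23 nL pin transfer, DMSO as vehicle; incubation 16 hr. Reporter activity measured by FRET disruption.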

Chain of Glutaminase kidney isoform, mitochondrial (Homo sapiens) (O94925 whole entry, looked up, canonical isoform): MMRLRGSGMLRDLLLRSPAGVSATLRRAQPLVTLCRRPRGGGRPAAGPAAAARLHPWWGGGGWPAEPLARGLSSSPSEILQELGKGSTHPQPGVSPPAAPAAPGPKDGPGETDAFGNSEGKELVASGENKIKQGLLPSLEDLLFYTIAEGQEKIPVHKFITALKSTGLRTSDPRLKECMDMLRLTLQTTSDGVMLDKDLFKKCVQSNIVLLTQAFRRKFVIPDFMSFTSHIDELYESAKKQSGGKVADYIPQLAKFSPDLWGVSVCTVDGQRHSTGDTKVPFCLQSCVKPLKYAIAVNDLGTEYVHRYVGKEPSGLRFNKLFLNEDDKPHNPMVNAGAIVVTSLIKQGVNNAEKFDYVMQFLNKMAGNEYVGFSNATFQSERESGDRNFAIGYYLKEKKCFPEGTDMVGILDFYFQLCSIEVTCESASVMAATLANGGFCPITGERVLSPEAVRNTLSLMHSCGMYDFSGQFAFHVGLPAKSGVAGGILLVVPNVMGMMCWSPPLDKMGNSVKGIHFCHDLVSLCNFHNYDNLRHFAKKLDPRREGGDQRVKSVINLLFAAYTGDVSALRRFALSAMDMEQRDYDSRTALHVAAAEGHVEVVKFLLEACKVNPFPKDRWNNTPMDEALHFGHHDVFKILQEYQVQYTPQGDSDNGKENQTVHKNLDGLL
Chain of Glucagon-like peptide 1 receptor (Homo sapiens) (P43220 whole entry, looked up): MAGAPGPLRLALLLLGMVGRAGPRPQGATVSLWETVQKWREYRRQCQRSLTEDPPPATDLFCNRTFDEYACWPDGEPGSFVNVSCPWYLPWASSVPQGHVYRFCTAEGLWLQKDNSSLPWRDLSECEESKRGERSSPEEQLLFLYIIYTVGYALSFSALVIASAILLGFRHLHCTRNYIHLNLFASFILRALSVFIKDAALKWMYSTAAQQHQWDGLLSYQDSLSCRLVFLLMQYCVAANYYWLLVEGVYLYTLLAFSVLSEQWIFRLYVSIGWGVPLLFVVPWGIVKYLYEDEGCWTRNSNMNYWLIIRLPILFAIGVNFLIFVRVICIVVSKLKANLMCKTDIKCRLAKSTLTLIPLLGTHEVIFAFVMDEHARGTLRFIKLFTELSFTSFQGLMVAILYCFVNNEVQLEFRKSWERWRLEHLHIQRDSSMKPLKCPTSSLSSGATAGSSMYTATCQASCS

NCCCP(=O)(O)O
inactive: Potency [1] | Potency [2] | outcome [3] | Potency [4] | Potency [5]

C#CCN[C@H](C)Cc1ccccc1
inactive: Potency [1] | Potency [2] | outcome [3] | Potency [4] | Potency [5]

CC(Cc1ccc(OCC(=O)O)cc1)NCC(O)c1cccc(Cl)c1 (stereo not given)
inactive: Potency [1] | Potency [2] | Potency [4] | Potency [5]

C[N+](C)(C)CC#CCN1CCCC1=O
inactive: Potency [1] | Potency [2] | outcome [3] | Potency [4] | Potency [5]

NNC(N)=O
inactive: Potency [1] | Potency [2] | outcome [3] | Potency [4] | Potency [5] | activation [6] -0.594%

C=CCN1C[C@@H](C)N([C@H](c2ccc(C(=O)N(CC)CC)cc2)c2cccc(OC)c2)C[C@@H]1C
inactive: Potency [1] | Potency [2] | outcome [3] | Potency [4] | Potency [5]

COc1ccc2c(c1)c(CCN1CCOCC1)c(C)n2C(=O)c1cccc(Cl)c1Cl
inactive: Potency [1] | Potency [2] | outcome [3] | Potency [4] | Potency [5]

CC(=O)OCC1=C(C(=O)O)N2C(=O)[C@@H](NC(=O)CCC[C@@H](N)C(=O)O)[C@H]2SC1
inactive: Potency [1] | Potency [2] | outcome [3] | Potency [4] | Potency [5]

C[C@H](Cc1ccc2c(c1)OC(C(=O)O)(C(=O)O)O2)NC[C@H](O)c1cccc(Cl)c1
inactive: Potency [1] | Potency [2] | outcome [3] | Potency [4] | Potency [5]

CC(=O)NBr
inactive: Potency [1] | Potency [2] | outcome [3] | Potency [4] | Potency [5]

C[N+](C)(C)CCOC(=O)CBr
inactive: Potency [1] | Potency [2] | outcome [3] | Potency [4] | Potency [5]

CC(C)(O)[C@@H]1C2OC(=O)[C@@H]1[C@]1(O)C[C@H]3O[C@]34C(=O)O[C@H]2[C@]14C (tested in a mixture with another compound)
inactive: Potency [1] | Potency [2] | outcome [3] | Potency [4] | Potency [5]
